Source: PubChem BioAssay
FMDV antiviral = High Throughput Screening for Foot and Mouth Disease Virus Antivirals; FMDV antiviral cell-based qHTS; Potency, µM (highest dose often 57.9 µM), for inactives: top-dose activity change, negative = inhibition, actives largely listed as inhibitors; actives 1.2% (n = 410,000); calls by dose curve; tested in HEK293T cells; further: read-out not given here; potency means the concentration at half of the fitted maximal effect; nearly all actives have a fitted effect of over 45% in size
MARV entry inh = qHTS for inhibitors of binding or entry into cells for Marburg Virus. Marburg virus pseudotyped entry inhibition, cell reporter. Potency, µM (top dose mostly 37.8 µM), without a hit: top-dose activity change, negative = inhibition, actives largely listed as inhibitors. actives 1.8% (n = 300,000). AID 540276, 2011; calls by dose curve; tested in HEK293 cells; further: potency means the concentration at half of the fitted maximal effect
HCMV antiviral = qHTS Assay for inhibitors of the human cytomegalovirus (HCMV); HFF cells, HCMV-luciferase reporter, 72 h; stronger effect = lower value; activity change, negative = inhibition, % at 57.5 µM; actives 4.5% (n = 410,000); in the data active means activity change below about -60%; inconclusive means no clear call, values can overlap the other calls; inactive means above about -39%
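Cell-based, HFFs, 1000 cells/well, 16 h 37C; cpds in DMSO + HCMV-luc, MOI 1 PFU/cell; 72 h 37C; OneGlo luminescence after 5 min RT; norm. to buffer vs Salinomycin 10uM.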
Lassa entry inh = qHTS for Inhibitors of binding or entry into cells for Lassa Virus | AID 540256, 2011 | Potency, µM (series often up to 37.9 µM), inactives show at the top dose activity change, negative = inhibition, actives largely listed as inhibitors | actives 1.2% (n = 300,000) | Lassa virus pseudotype entry inhibition, cell reporter; calls by dose curve; tested in HEK293 cells; further: potency means the concentration at half of the fitted maximal effect; nearly all actives have a fitted effect of over 50% in size
* hit, by the source's call; ? = inconclusive; . = no result shown; + = active, no number; [ ] = another dose, or the depositor's remark. This is a sample that favours compounds with a hit; in the whole collection about 6.2% have one here. On the % scale 0 is the no-effect control and ±100 the full control effect.

SMILES | FMDV antiviral | MARV entry inh | HCMV antiviral | Lassa entry inh
COCCNc1nc(Nc2ccc(C)cc2C)c2sccc2n1 | ? | . | -76* | .
CCOC(=O)c1ccc(NC(=O)CN2Cc3ccccc3C2=O)cc1 | -8% | . | 4 | -24%[46.1 µM]
CCOC(=O)CSc1nc2c(sc3ccccc32)c(=O)n1CCO | -24% | . | -2 | -2%[46.1 µM]
O=Cc1cn(Cc2ccc(F)cc2)c2ccccc12 | -23% | ? | -1 | ?
Cc1c(O)ccc2c(CN3CCOCC3)cc(=O)oc12 | -6% | . | + | .
COC(=O)C1=C(C)N(Cc2cccc(C(F)(F)F)c2)C(=NCc2ccc(C(F)(F)F)cc2)NC1c1ccc(C(F)(F)F)cc1 (configuration not stated) | . | . | -101* | .
COc1ccc(Nc2nc(Nc3ccc(OC)cc3OC)nc(N3CCOCC3)n2)c(OC)c1 | 0% | 1µM* | -24 | -18%[46.1 µM]
COc1cc(C(C)=O)ccc1OCCCN1CCC(c2noc3cc(F)ccc23)CC1 | . | . | 15 | .
O=C(Nc1ccc(Br)cc1)c1cc(Br)cc(Br)c1O | . | . | -99* | .
CCOc1ccc(NS(=O)(=O)c2cc(NC(=O)c3cccc(C)c3)ccc2Cl)cc1 | 41% | ? | ? | 16µM*
COc1ccc(Cl)cc1Cn1c(C)c(C(=O)NCc2ccc3c(c2)OCCO3)sc1=O | -25% | . | -72* | .
N#C/C(=C(/O)COC(=O)CCCNC(=O)c1ccc(Cl)cc1)c1nc2ccccc2[nH]1 | ? | ? | -93* | ?
Cc1ccc2nc(-c3ccc(NS(=O)(=O)c4ccc(F)cc4)cc3)sc2c1 | 54% | ? | -94* | ?
COc1ccc(/C=C/C(=O)Nc2ccccc2C(=O)O)cc1OC | -3% | 1.5µM* | -81* | 1.3µM*
O=C(NCc1ccccc1)C1C(c2ccc3c(c2)OCO3)=Nc2ccccc2N1C(=O)c1ccccc1 (configuration not stated) | 7% | . | -21 | .
CCOC(=O)C1CSCCS(=O)(=O)N1Cc1cccc(Cl)c1 (configuration not stated) | . | . | 14 | .
COCC1CCN(C(=O)c2cc(COc3cccc4cnccc34)on2)CC1 | ? | -16%[46.1 µM] | + | -9%[46.1 µM]
Cc1ccc([C@H]2C[C@@H](n3cc(C4CC4)nn3)[C@H](O)CN2CC2CCCCC2)cc1 | -20% | ? | 12 | .
Cc1ccc(-n2c(C)nc3c(cnn3-c3ccccc3Cl)c2=O)cc1C | -18% | -4% | -20 | 8%
O=C(/C=C/c1ccc(N2CCCCC2)c([N+](=O)[O-])c1)c1ccc(S(=O)(=O)N2CCCC2)cc1 | 20µM* | ? | -12 | -5%
COC1=C(CC=C(C)C)C2=C(CCC(=O)O2)CC1 | . | 5% | . | .
Cc1c(CNC2CCCCCC2)c(C(=O)O)c(C)n1Cc1cccc(Cl)c1 | 13% | 30%[46.1 µM] | ? | 1%[46.1 µM]
COCCN1CCN(c2nc(C(=O)Nc3ccc(F)c(Cl)c3)cs2)C1=O | . | . | -18 | .
O=C(NCc1cccc(Cl)c1)c1cccc(OC2CCN(C(=O)C3CC3)CC2)c1 | 16µM* | ? | -70* | ?
COc1ccc(NC(=O)Cn2c(=O)n(Cc3ccco3)c(=O)c3cc(OC)c(OC)cc32)cc1 | -8% | 11%[46.1 µM] | -97* | ?
SMILES | FMDV antiviral | MARV entry inh | HCMV antiviral | Lassa entry inh
Cc1ccc(-n2cccn2)c(CN2CCC(CO)(CCc3ccccc3)CC2)c1 | -5% | 8.9µM* | -26 | -5%
CCC1CN(C(=O)C2CCN(S(=O)(=O)c3c(C)noc3/C=C/c3ccc(C)cc3)CC2)c2cc(C)ccc2O1 (configuration not stated) | -16% | . | 55 | 12%[46.1 µM]
Cc1ccc(CNc2ncnc(N)c2[N+](=O)[O-])cc1 | 2% | 17%[46.1 µM] | -61* | .
C[C@H]1CC[C@H]2C(=O)O[C@H](COc3ccc(C(C)(C)C)cc3)CN2[C@@H]1c1ccc(Br)cc1 | . | -12%[14.2 µM] | . | .
CCCC(=O)NNc1c2ccccc2nc2ccccc12 | -15% | 23% | -9 | 0%
CCCCCCN1CCN(C2CN(Cc3cn(Cc4ccc(C(F)(F)F)cc4)nn3)S(=O)(=O)C2)CC1 (configuration not stated) | . | ? | -35 | .
CN(c1ccccc1)S(=O)(=O)c1ccc(NC(=S)NC(=O)c2ccccc2)cc1 | -27% | -4% | -28 | ?
